Shiga toxin inh – blocks Shiga toxin action in Vero cells; inhibition, % at 38.7 µM; AID 2315; 290,000 tested, 9.2% active; Vero cells, Shiga toxin protein synthesis inhibition reporter; in the data active = inhibition mostly above about 28%, no sharp cut-off; inactive = mostly below about 43%; also: 0% is about no effect
HCMV antiviral – blocks human cytomegalovirus replication; HFF cells, HCMV-luciferase reporter, 72 h; stronger effect = lower value; AID 1259415; activity change, negative = inhibition, % at 57.5 µM; 410,000 tested, 4.5% active; in the data active = activity change below about -60%; inconclusive = no clear call, values can overlap the other calls; inactive = above about -39%; also: % is scaled to controls: 0 for no effect and ±100 for the full control effect
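Human foreskin fibroblasts infected with luciferase-reporter HCMV at MOI 1 PFU/cell, compounds at two doses. Luciferase measured 72 h post infection; normalized to buffer-only basal and Salinomycin (10uM) controls.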
CHX counter – counter-screen hit for Shiga toxin inhibitors, cycloheximide | cell reporter, cycloheximide protein synthesis inhibition counterscreen | max response, % | 300,000 tested, 12% active | AID 2314; in the data active = max response mostly above about 13%, no sharp cut-off; inactive = mostly below about 14%; also: read at 38.3 µM for the half of the compounds with a filed dose; 0% is about no effect
Pf growth 48h – P. falciparum growth inhibition at 48 hours (one generation) | P. falciparum luciferase growth in erythrocytes, 48 h | 310,000 tested, 5.9% active | Potency, µM (titrated, usually from 28.7 µM), for inactives: at the top dose activity change, negative = inhibition, hits mostly inhibitors; also: potency is read from the fitted curve at half-maximal effect; % is scaled to controls: 0 for no effect and ±100 for the full control effect
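Erythrocytes infected with P. falciparum carrying an integrated firefly luciferase reporter (2% hematocrit, 0.1% parasitemia final) were exposed to compounds in RPMI 1640 with 0.5% Albumax at 37 C, 5% CO2. Growth inhibition was scored as reduced luminescence.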
HCV inh – HCV inhibition; Huh7.5.1 HCVcc-Cre infection, luciferase reporter, 44 h; 340,000 tested, 3.4% active; Potency, µM (series often up to 41.8 µM), for inactives: at the highest dose activity change, negative = inhibition, usual class: inhibitors; also: potency is read from the fitted curve at half-maximal effect; % is scaled to controls: 0 for no effect and ±100 for the full control effect
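Seed cells (1,000/well) for 4 h; treat with compound and infect with HCVcc-Cre, moi about 0.5. Incubate 44 h, then detect luciferase activity.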
Pf growth 96h – inhibits malaria parasite growth, 96 h; P. falciparum luciferase reporter growth, 96 h; Potency, µM (top dose mostly 28.7 µM), for the others: top-dose activity change, negative = inhibition, usual class: inhibitors; 320,000 tested, 6.9% active; AID 504834; also: potency is read from the fitted curve at half-maximal effect; % is scaled to controls: 0 for no effect and ±100 for the full control effect
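Readout is luminescence from an integrated firefly luciferase in P. falciparum. Red cells, 2% hematocrit and 0.05% parasitemia final, were cultured with compound through two parasite generations (96 hours) at 37 C, 5% CO2.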
Starred values were filed as active, the others as inactive; ? = inconclusive; · = no result given; ! = a repeat was not active. Sampled rows, rich in hits. Any-hit rate of the full collection: about 21%. Unless noted, calls follow the shape of the dose curve; as a rule, active = well fitted inhibition curve with a large enough effect; inconclusive = small, poorly fitted or top-dose-only effect, or another doubt; inactive = no such curve, though single readings can be large or run the other way.

SMILES	Shiga toxin inh	HCMV antiviral	CHX counter	Pf growth 48h	HCV inh	Pf growth 96h
Cc1nc2ccc3nc(NC(=O)c4ccco4)sc3c2s1	·	23.8	·	·	12.8%	·
CC(C)(C)NC(=O)CSc1nc2ccc(NC(=O)CSc3nnnn3Cc3ccccc3)cc2s1	-3.0	-76.8*	-3.1	·	2µM*	4.65µM*
O=C(O)c1ccc(NC2=C(N3CCOCC3)C(=O)c3ccccc3C2=O)cc1	14.8	20.2	-0.9	-11.6%	19.0%	-5.1%
CC(C)NC(=O)CSc1nc(Cc2cccs2)nc2ccccc12	-5.9	-81.3*	1.1	?	-25.8%	?
CC(C)CN(Cc1cc(=O)oc2cc(-c3ccccc3)c(O)cc12)CC(C)C	16.3	-33.2	2.2	0.329µM*	14.1µM*	?
O=C(NN=C1CCCC1)c1cc(-c2ccc(F)cc2)nc2ccccc12	28.5	-23.2	8.0	9.3%	-5.1%	?
O=C(CSc1nccn1Cc1ccc(F)cc1)NCc1ccc(F)cc1	·	3.8	·	·	·	·
CCN(CC)c1nc2ccccc2n(Cc2cccc(OC)c2)c1=O	-4.6	1.1	3.7	?	-18.3%	1.47µM*
Oc1c(N=NC(=S)Nc2ccccc2F)c2ccccc2n1Cc1ccccc1Cl	-3.1	-15.7	11.4	5.22µM*	?	?
C=CCn1c(O)c(N=NC(=S)Nc2cccc(C)c2)c2ccccc21	32.0	-36.7	4.5	1.85µM*	?	-22.9%
COc1cc(/C=N/Nc2ccc(C(=O)O)cc2)cc(OC)c1OC	57.6*	69.1	45.0*	131.6%	29.7%	148.8%
COc1cc(CN(C2CC2)S(=O)(=O)c2ccccc2Br)cc(OC)c1	·	-6.3	·	·	?	·
COc1ccc(NC(=O)CSc2nc3ccccc3n2Cc2cccc(OC)c2)cc1	·	-27.2	·	·	·	·
CC(C)CNC(=O)COc1ccccc1[N+](=O)[O-]	7.1	67.0	13.7	30.5%	15.6%	14.4%
O=P(CCCCCCCCCP(=O)(c1ccccc1)c1ccccc1)(c1ccccc1)c1ccccc1	-25.7	-35.1	3.2	1.31µM*	14.1µM*	·
Cc1ccc(NC(=O)CCn2cc(C(F)(F)F)ccc2=O)cc1	-11.1	-15.6	-4.4	0.0%	22.8%	93.4%
NCC(=O)N[C@@H](CCCN=C(N)N)C(=O)NCC(=O)N[C@@H](CCC(=O)O)C(=O)N[C@@H](CO)C(=O)O	-1.6	·	-6.2	·	·	·
O=C1/C(=C\Nc2ccc(OC(F)(F)F)cc2)CCN1c1ncccn1	19.3	-4.8	17.6	64.5%	-12.5%	·
CCc1ccccc1NC(=O)C1(C)Cc2ccccc2C(=O)O1 (centres undefined)	·	-4.3	·	·	·	·
CCCCn1c(N)c(N(CC(C)C)C(=O)C2CCN(S(=O)(=O)c3ccc(Cl)cc3)CC2)c(=O)[nH]c1=O	·	-32.1	·	9.28µM*	11.5%	9.28µM*
CN1CCN(CCCN2c3ccccc3Sc3ccc(C(F)(F)F)cc32)CC1	-16.4	-79.4*!	-3.3	10.4µM*	14.1µM*!	9.28µM*
O=C(NCCS(=O)(=O)N1CCN(Cc2ccccc2)CC1)c1ccc(F)cc1	·	-14.9	·	2.1%	-0.4%	15.5%
Cn1cc(C(=O)N2CCN(c3cccc(Cl)c3)CC2)c(=O)c2cc(S(=O)(=O)N3CCOCC3)ccc21	-3.1	?	-1.1	-14.4%	0.1%	11.7µM*
Fc1ccc(-c2noc3ncnc(NCCCN4CCN(c5ccccc5)CC4)c23)cc1	·	-24.4	·	·	·	·
COC(=O)[C@]12CCCCC=C1N(Cc1cccc3ccccc13)C(=O)[C@H](CC(=O)NCC13CC4CC(CC(C4)C1)C3)C2	·	-85.1*	·	·	·	·
SMILES	Shiga toxin inh	HCMV antiviral	CHX counter	Pf growth 48h	HCV inh	Pf growth 96h
Cc1cc(/C=C2/NC(=O)N(Cc3ccccc3F)C2=O)c(C)n1C(C)C	27.7	7.6	5.3	?	?	10.4µM*
Nc1c(N(Cc2ccco2)C(=O)c2ccc(Cl)cc2)c(=O)[nH]c(=O)n1Cc1ccccc1	·	-70.8*	·	?	31.2%	-23.6%
COc1ccc(CCNC(=O)c2ccc3c(c2)N(Cc2ccc(F)cc2)C(=O)c2ccccc2S3(=O)=O)cc1OC	·	-24.1	·	·	·	·
COc1ccc2oc(=O)c(-c3nc(-c4ccc(C)c(C)c4)cs3)cc2c1	·	-4.7	·	·	·	·
O=C(COC(=O)Cc1cccs1)Nc1ccc(OC(F)(F)F)cc1	·	-20.9	·	-10.5%	21.4%	4.8%
C=C(C)COc1ccc(-c2nc(N)ncc2Oc2ccc(OC)cc2)c(O)c1	23.2	5.3	10.2	?	-12.4%	3.0%
COc1cc(Cn2c(=O)oc3ccc(C)cc32)ccc1OC(C)C	8.1	12.3	7.9	0.1%	1.12µM*	?
COc1ccc(N2CCN(C(=O)c3ccc4[nH]c(C)c(C)c4c3)CC2)cc1	-3.4	12.9	-1.1	?	14.8%	?
CC(=O)[C@H]1CC[C@H]2[C@@H]3CCC4=CC(=O)CC[C@]4(C)[C@H]3CC[C@]12C	-12.6	-10.1	-3.2	?	12.7%	10.4µM*
NC(=S)NN=Cc1nccc2c(C(F)(F)C(F)(F)C(F)(F)F)cccc12	·	-98.7*	·	·	·	·
CNc1oc(-c2ccc(C)cc2)nc1P(=O)(c1ccccc1)c1ccccc1	-9.3	-10.8	7.0	0.117µM*	?	14.7µM*
CC(C)CN(C(=O)COC(=O)CSc1ccccc1F)c1c(N)n(Cc2ccccc2)c(=O)[nH]c1=O	·	3.7	·	?	6.9%	14.0%
O=C(CSc1nn(-c2ccc(Cl)cc2)c(=S)s1)NCC1CCCO1 (centres undefined)	11.7	7.3	0.6	?	-1.4%	?
CCC(=O)Oc1c(Sc2ccc(C)cc2)c(C)nn1-c1ccccc1	·	0.0	·	·	·	·
O=C(CSc1nccn1-c1ccc(F)cc1)Nc1nc2ccccc2s1	·	24.5	·	·	·	·
CCCCOC(=O)Nc1ccc(C(=O)OC)cc1	40.5	-17.9	11.8	66.1%	-24.3%	-2.7%
Cc1ccc(C)c(-n2cc(CNCCc3cnccn3)c(-c3ccccc3)n2)c1	17.1	-16.7	-0.8	7.38µM*	-6.7%	?
Cc1cc(C)n(CCc2nc3c4ccccc4nc(SCc4ccc(Cl)cc4)n3n2)n1	·	-0.1	·	·	·	·
Cc1cc(C)cc(NC(=O)c2ccc(NC(=O)c3ccco3)cc2)c1	-8.1	-12.3	0.7	?	?	3.1%
Cc1ccc(OC(=O)c2cccc(S(=O)(=O)N(C)C)c2)c(-n2nc3ccccc3n2)c1	72.6*	-37.0	63.8*	·	-13.3%	220.0%

Assay outcomes deposited in PubChem BioAssay by National Center for Advancing Translational Sciences (NCATS).
